From PubChem
A selection: hits, their analogues and other compounds. The true share with any hit is near 5.4%.
Sm TGR inh – inhibitors of Schistosoma mansoni thioredoxin glutathione reductase; actives 3% (n = 360,000); Potency, µM (doses to about 114 µM), without a hit: at the highest dose activity change, negative = inhibition, most hits filed as inhibitors; purified TGR, DTNB reduction, TNB absorbance 405 nm; active = well fitted inhibition curve with a large enough effect; inconclusive = small, poorly fitted or top-dose-only effect; inactive = no such curve, though single readings can be large or run the other way; also: nearly all actives have a fitted effect of over 60% in size
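TGR 20 nM + NADPH 100 uM (dispensed conc.), cpd preinc 15 min RT; start with NADPH (500 uM addition) then DTNB (15 mM addition). Kinetic TNB absorbance, 405 nm filter. Four-parameter Hill fit across titration.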
VACV mCherry inh – inhibitors of vaccinia virus infection (mCherry reporter signal) | Vaccinia virus mCherry reporter infection, fluorescence | Potency, µM (doses to about 36.5 µM), without a hit: at the highest dose activity change, negative = inhibition, usual class: inhibitors | actives 0.63% (n = 310,000); calls by dose curve; tested in A549 cells; also: nearly all actives have a fitted effect of over 35% in size
LASV entry inh – Lassa virus entry inhibition. actives 1.2% (n = 300,000). Potency, µM (series often up to 37.9 µM), without a hit: top-dose activity change, negative = inhibition, actives largely listed as inhibitors. Lassa virus pseudotype entry inhibition, cell reporter; calls by dose curve; tested in HEK293 cells; also: nearly all actives have a fitted effect of over 50% in size
Vaccinia Venus – vaccinia inhibition (Venus reporter) | Vaccinia virus Venus reporter expression, fluorescence | Potency, µM (titrated, usually from 36.5 µM), for the others: at the top dose activity change, negative = inhibition, most hits filed as inhibitors | actives 0.46% (n = 330,000) | AID 720580; calls by dose curve; tested in A549 cells; also: nearly all actives have a fitted effect of over 30% in size
MARV entry inh – Marburg virus entry inhibition | Marburg virus pseudotyped entry inhibition, cell reporter | Potency, µM (doses to about 37.8 µM), for inactives: at the top dose activity change, negative = inhibition, usual class: inhibitors | actives 1.8% (n = 300,000) | AID 540276; calls by dose curve; tested in HEK293 cells
FMDV inh – blocks foot and mouth disease virus. actives 1.2% (n = 410,000). Potency, µM (doses to about 57.9 µM), for the others: at the top dose activity change, negative = inhibition, usual class: inhibitors. FMDV antiviral cell-based qHTS. AID 1159524; calls by dose curve; tested in HEK293T cells; also: read-out not given here; nearly all actives have a fitted effect of over 45% in size
Active calls of the source: *; ! = not active in a repeat; [ ] = dose if it differs, or a comment. % is scaled to controls: 0 for no effect and ±100 for the full control effect; potency is read from the fitted curve at half-maximal effect.

Results for CCSC1=N/C(=C\c2ccccc2)C(=O)N1c1ccc(OC)cc1 ?
Sm TGR inh: 1.6%; VACV mCherry inh: -15.6%; LASV entry inh: -10.7%; Vaccinia Venus: -11.9%; MARV entry inh: -2.1%; FMDV inh: -21.3%

How did CCc1ccccc1NC(=O)c1sc(-n2nc(C)c(Cc3ccc4c(c3)OCO4)c2C)nc1C do in these assays?
Sm TGR inh: 1.9%; VACV mCherry inh: -19.5%; LASV entry inh: 1.5%[46.1 µM]; Vaccinia Venus: 1.4%; MARV entry inh: 6.7%[46.1 µM]; FMDV inh: -21.3%

What do the screens show for `CC(C)(C)NC(=O)C(c1c[nH]c2ccccc12)N(C(=O)Cn1nnc(-c2ccc(F)cc2)n1)c1cccc(O)c1` (stereo not drawn)?
Sm TGR inh: -9.7%; VACV mCherry inh: inconclusive; LASV entry inh: inconclusive; Vaccinia Venus: inconclusive; MARV entry inh: 11.2µM*; FMDV inh: inconclusive

Results for N=c1n(CCN2CCCCC2)c2ccccc2n1CC(O)COc1ccccc1 (stereo not drawn) ?
Sm TGR inh: 15.7%; VACV mCherry inh: -9.2%; LASV entry inh: inconclusive; Vaccinia Venus: -21.7%; MARV entry inh: inconclusive; FMDV inh: 39.8µM*!

How did CCc1ccc(CNC(=O)c2cc3c(C)nc4ccccc4c3o2)cc1 do in these assays?
Sm TGR inh: 2.1%; VACV mCherry inh: inconclusive; Vaccinia Venus: inconclusive; FMDV inh: inconclusive

Results for Cc1ccc(/C=C2\SC(=S)N(CCCC(=O)Nc3ccccc3C(=O)O)C2=O)cc1 ?
Sm TGR inh: -4.7%; FMDV inh: inconclusive

How did CC(C)COc1ccc(C(=O)N2CCCCC2CCN2CCOCC2)cc1 (stereo not drawn) do in these assays?
Sm TGR inh: -0.9%; VACV mCherry inh: -14.3%; LASV entry inh: -6.7%[46.1 µM]; Vaccinia Venus: -17.4%; MARV entry inh: -2.7%[46.1 µM]; FMDV inh: -3.1%

How did CC(=O)Nc1cccc(-c2csc(Nc3ncccn3)n2)c1 do in these assays?
Sm TGR inh: 0.9%

What do the screens show for `Cc1ccc(C(=O)NCCSc2c(C)[nH]c3ccccc23)cc1[N+](=O)[O-]`?
Sm TGR inh: 4.0%; VACV mCherry inh: 0.5%; LASV entry inh: inconclusive; Vaccinia Venus: -12.5%; MARV entry inh: 9.0%; FMDV inh: 35.5µM*

What do the screens show for `COc1ccc2cc(C(c3nnnn3Cc3ccccc3)N3CCCCCC3)c(=O)[nH]c2c1` (stereo not drawn)?
Sm TGR inh: 20µM*; LASV entry inh: -2.7%; MARV entry inh: -29.2%; FMDV inh: -11.1%

Results for C[C@@H](NC(=O)CN(c1ccccc1)S(=O)(=O)N(C)C)c1ccccc1 ?
Sm TGR inh: -1.0%; VACV mCherry inh: -1.0%; LASV entry inh: 16.0%[46.1 µM]; Vaccinia Venus: 14.0%; MARV entry inh: 0.5%[46.1 µM]; FMDV inh: -24.2%

How did O=c1c(O[C@@H]2O[C@H](CO)C(O)C2O)c(-c2ccc(O)c(O)c2)oc2cc(O)cc(O)c12 (stereo partly drawn) do in these assays?
VACV mCherry inh: inactive; Vaccinia Venus: -22.0%; FMDV inh: -16.6%

What do the screens show for `CCc1cccc(C)c1NC(=O)C1CCN(c2nnc(C)c3c(C)n(-c4ccccc4)nc23)CC1`?
Sm TGR inh: 0.1%; VACV mCherry inh: -3.6%; LASV entry inh: 9.1%[46.1 µM]; Vaccinia Venus: -9.3%; FMDV inh: -10.0%

Results for COc1ccccc1N(O)C1CC(=O)N(c2ccc(Br)cc2)C1=O (stereo not drawn) ?
Sm TGR inh: 2.82µM*; LASV entry inh: -7.3%; MARV entry inh: 0.0%; FMDV inh: 47.7%

What do the screens show for `O=C1CC[C@@H](CN(Cc2cccnc2)C2CCN(c3ccc(NC(=O)c4cnccn4)cc3)CC2)N1`?
VACV mCherry inh: inactive; Vaccinia Venus: 1.8%; FMDV inh: 24.8%

How did O=S(=O)(c1ccc(Cl)cc1)c1ccccn1 do in these assays?
Sm TGR inh: -8.1%; VACV mCherry inh: -17.3%; LASV entry inh: 27.5%; Vaccinia Venus: -5.1%; MARV entry inh: 3.9%

Results for CCOc1ccc(-c2nc(CSCC(=O)N3CCN(c4cccc(OC)c4)CC3)c(C)o2)cc1 ?
Sm TGR inh: inconclusive; VACV mCherry inh: inconclusive; Vaccinia Venus: inconclusive; MARV entry inh: 1.9%; FMDV inh: 20µM*

Results for Cc1cc(NC(=O)CCl)on1 ?
Sm TGR inh: 15.8µM*; VACV mCherry inh: -20.6%; LASV entry inh: -19.0%; Vaccinia Venus: 0.4%; MARV entry inh: -16.9%[46.1 µM]; FMDV inh: inconclusive

How did CCc1ccccc1NC(=O)N(C)CCc1c(C)nn(C)c1C do in these assays?
Sm TGR inh: 3.5%; VACV mCherry inh: -1.2%; LASV entry inh: 4.4%[46.1 µM]; Vaccinia Venus: -4.2%; MARV entry inh: 1.8%[46.1 µM]; FMDV inh: 0.0%

Results for Cn1cc(C(=O)c2ccc(Cl)cc2)cc1-c1nc2ccccc2n1C ?
Sm TGR inh: -23.2%; LASV entry inh: inconclusive; Vaccinia Venus: inconclusive; MARV entry inh: inconclusive; FMDV inh: 15.8µM*

Results for CC(=O)c1ccccc1-c1ccc2c(c1)CC(CNC(=O)Cc1c[nH]c3ccccc13)O2 (stereo not drawn) ?
VACV mCherry inh: -19.7%; Vaccinia Venus: -7.7%; FMDV inh: -0.4%

How did CC1(C)CC2CC(C)(CN2S(=O)(=O)c2cccc(C(=O)OCC(N)=O)c2)C1 (stereo not drawn) do in these assays?
Sm TGR inh: 39.8µM*; VACV mCherry inh: inactive; LASV entry inh: -0.1%[46.1 µM]; Vaccinia Venus: -19.5%; MARV entry inh: 0.8%; FMDV inh: 14.4%

How did Oc1ccc(N=Cc2ccc(O)c(O)c2)cc1 do in these assays?
Sm TGR inh: 22.4µM*; VACV mCherry inh: -18.3%; LASV entry inh: inconclusive; Vaccinia Venus: -11.0%; MARV entry inh: inconclusive; FMDV inh: -15.7%

What do the screens show for `CCOc1ccc(N2C(=O)C3CC(C)=C(C)CC3C2=O)c([N+](=O)[O-])c1` (stereo not drawn)?
Sm TGR inh: 20µM*; LASV entry inh: -10.6%; MARV entry inh: 28.5%; FMDV inh: -16.9%

How did O=c1cc(C(F)(F)F)[nH]c(=S)n1-c1ccccc1 do in these assays?
Sm TGR inh: 22.4µM*; VACV mCherry inh: -7.7%; LASV entry inh: -3.2%; Vaccinia Venus: -4.5%; MARV entry inh: 20.8%; FMDV inh: 0.0%

How did CCc1cccc(C)c1NC(=O)COCc1cc(-c2ccc3c(c2)OCO3)on1 do in these assays?
Sm TGR inh: -2.3%; VACV mCherry inh: -17.7%; LASV entry inh: 12.8%[46.1 µM]; Vaccinia Venus: -12.4%; FMDV inh: inconclusive

What do the screens show for `Cc1ccc(C2=Nc3ccccc3NC(c3ccncc3)=N2)cc1`?
Sm TGR inh: 0.5%; VACV mCherry inh: -14.5%; LASV entry inh: 9.5%[46.1 µM]; Vaccinia Venus: -20.3%; MARV entry inh: -17.1%[46.1 µM]; FMDV inh: inconclusive

What do the screens show for `Cc1oc(-c2ccc(F)cc2)nc1CN(Cc1ccccn1)CC1CCCO1` (stereo not drawn)?
Sm TGR inh: 39.8µM*; VACV mCherry inh: -4.0%; LASV entry inh: 9.1%; Vaccinia Venus: 0.8%; MARV entry inh: -15.0%[14.2 µM]; FMDV inh: -26.9%

How did C/C(CCc1oc2ccccc2c1-c1ccc(C)o1)=N/O do in these assays?
Sm TGR inh: 20µM*; LASV entry inh: -14.1%; Vaccinia Venus: inconclusive; MARV entry inh: inconclusive; FMDV inh: -18.4%
